# Laboratory results published in PubChem BioAssay (NCATS).
# Inconclusive results are not listed. A call without a number means that no potency is given here. Unmarked numbers belong to inactive results. Calls of active or inactive are those of the source. Calls follow the shape of the full dose curve.
# Biological target: Nucleoprotein (Lymphocytic choriomeningitis virus (strain Armstrong)) (UniProt P09992)
# Test: qHTS for Inhibitors of the Functional Ribonucleoprotein Complex (vRNP) of Lymphocytic Choriomeningitis Arenaviruses (LCMV): LCMV Primary Screen - GLuc reporter signal (AID 1347086); also: nearly all actives have a fitted effect of over 70% in size
# Conditions: LCMV minigenome vRNP cell assay, Gaussia luciferase reporter; series mostly up to 57.5 µM
# Chain of Nucleoprotein (Lymphocytic choriomeningitis virus (strain Armstrong)) (P09992 whole entry, looked up): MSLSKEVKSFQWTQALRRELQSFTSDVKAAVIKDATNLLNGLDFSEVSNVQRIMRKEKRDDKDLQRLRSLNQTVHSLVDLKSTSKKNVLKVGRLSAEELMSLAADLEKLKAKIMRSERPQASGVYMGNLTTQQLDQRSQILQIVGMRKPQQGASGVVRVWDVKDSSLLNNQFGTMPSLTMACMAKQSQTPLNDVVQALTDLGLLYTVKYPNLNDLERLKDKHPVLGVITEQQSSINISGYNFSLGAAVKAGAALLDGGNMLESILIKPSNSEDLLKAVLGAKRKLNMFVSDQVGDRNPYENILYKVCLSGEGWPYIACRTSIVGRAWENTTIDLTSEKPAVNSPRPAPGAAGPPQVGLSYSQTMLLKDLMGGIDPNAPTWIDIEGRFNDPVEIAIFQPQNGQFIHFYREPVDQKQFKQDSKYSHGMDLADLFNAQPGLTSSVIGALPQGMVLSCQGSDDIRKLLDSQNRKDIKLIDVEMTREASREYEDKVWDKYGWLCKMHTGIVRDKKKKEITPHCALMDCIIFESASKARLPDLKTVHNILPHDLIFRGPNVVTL
Structure (SMILES),Potency,"activity change, negative = inhibition"
CCN(CC)CC(=O)Oc1ccc(NC(C)=O)cc1,inactive,–
CCCC(CCC)(C(=O)OCC)C(=O)OCC,inactive,–
O=C(O)Cc1cccc(-c2cc(CCCCCCc3ccc(O[C@H]4O[C@H](CO)[C@@H](O)[C@H](O)[C@@H]4O)c(-c4cccc(CC(=O)O)c4)c3)ccc2O[C@H]2O[C@H](CO)[C@@H](O)[C@H](O)[C@@H]2O)c1,–,2.06% [at 0.757 µM]
Cc1cc(=O)oc2cc(O[C@@H]3SC[C@@H](O)[C@H](O)[C@H]3O)ccc12,inactive,–
C=CCn1c(=O)n([C@@H]2O[C@H](CO)[C@@H](O)[C@H]2O)c2nc(N)[nH]c(=O)c21,inactive,–
O=C(OCC1(COC(=O)c2cccnc2)CCCC(COC(=O)c2cccnc2)(COC(=O)c2cccnc2)C1O)c1cccnc1,inactive,–
COc1cc2c(Nc3ccc(Br)cc3F)ncnc2cc1OCC1CCN(C)CC1,inactive,–
Cc1nnc(C(C)C)n1C1C[C@H]2CC[C@@H](C1)N2CC[C@H](NC(=O)C1CCC(F)(F)CC1)c1ccccc1 (stereo partly specified),inactive,–
CC(C(=O)O)c1ccc(C(=O)c2ccccc2)s1 (stereo unspecified),inactive,–
CC1c2ccccc2CN1NC(=O)c1ccc(Cl)c(S(N)(=O)=O)c1 (stereo unspecified),inactive,–
Nc1ccc(S(=O)(=O)Nc2ccc(Cl)nn2)cc1,inactive,–
COc1ccc(O)cc1,inactive,–
c1ccc2sc(SN3CCOCC3)nc2c1,inactive,–
Cc1cccc(C)c1NC(=O)c1cc(S(N)(=O)=O)c(Cl)cc1O,inactive,–
CN1C(C(=O)Nc2ccccn2)=C(O)c2sccc2S1(=O)=O,inactive,–
COC(=O)c1cc(Cl)ccc1OC,inactive,–
